Data from PubChem BioAssay AID1566 (Sanford-Burnham Center for Chemical Genomics, 2009).
Several values for one entry are separate records, joined by “and”; a condition that tells them apart may be missing. Identical values can stand only once. The campaign covered roughly 290,000 compounds. About 1,800 (0.62%) were called active. This is one part of a sample in which actives are shown more often than they occur. Rule as the data show it: active = inhibition above about 50%; inactive = the rest.

assay: NOD2 signaling inhibitors, cell-based, luminescence, uHTS, HEK293 (AID 1566); details: HEK293 NOD2/NF-kB luciferase reporter, at 4 µM, stronger effect = higher value

SMILES | inhibition
Cc1cc(C2=NNC(=NC3CC3)SC2)c(C)n1-c1c(C)n(C)n(-c2ccccc2)c1=O | -1.3% (inactive)
O=C(O)CCC(=O)N1N=C(c2ccco2)CC1c1cccs1 (centres undefined) | 12.1% (inactive)
CCOc1ccc(N=C2NC(=O)S/C2=C\c2ccc(Cl)cc2)cc1 | -11% (inactive)
COc1ccc(-c2cc(=O)oc3cc(OC(C)C(=O)O)ccc23)cc1 (centres undefined) | -5.9% (inactive)
COc1ccccc1C(=O)N1CCN(c2cccc(Cl)c2)CC1 | 3.1% (inactive)
CCOC(=O)C1CCN(S(=O)(=O)c2cc(C(=O)OC)n(C)c2)CC1 | 18.2% (inactive)
O=C(CCCN1C(=O)c2ccccc2C1=O)NCCC1=CCCCC1 | 5.4% (inactive)
COc1cc2ncnc(NCc3ccco3)c2cc1OC | -78.1% (inactive)
CN(C)S(=O)(=O)c1ccc(Nc2nc(C3CC3)nc3c2nnn3Cc2ccccc2Cl)cc1 | 58.7% (active)
COc1ccccc1/C=C/C(C)=O | -13.4% (inactive)
CCOC(=O)N1CCN(C(=O)c2ccc(Cn3c(=S)[nH]c4cc(C(=O)OC)ccc4c3=O)cc2)CC1 | 24.9% (inactive)
O=C(Oc1c(Cl)cc(Cl)c2cccnc12)c1cccc([N+](=O)[O-])c1 | 96.1% (active)
COc1ccc(NC(=O)C(Cl)=C(Cl)Cl)cn1 | -25.2% (inactive)
Cc1csc(NC(=O)c2c(O)c3c(n(CC(C)C)c2=O)CCCC3)n1 | 23.7% (inactive)
CC(C)(C)C(=O)C[n+]1cccc(C(N)=O)c1 | 12.8% (inactive)
CCN1CCN(c2ncnc3sc(C)c(-c4ccccc4)c23)CC1 | 35.6% (inactive)
COc1ccc(-c2cnc(N)nc2-c2ccc(OCc3ccccc3)cc2O)cc1 | -4.2% (inactive)
Nc1cccc(Oc2ccc3c(c2)C(=O)NC3=O)c1 | -12.7% (inactive)
COc1ccc(/C=N/NC(=O)c2sc(C)nc2C)cc1 | 13.6% (inactive)
CCCCNC(=S)N/N=C/c1cccc(OCC)c1O | -5.1% (inactive)
O=C(CNC(=O)C1COc2ccccc2O1)N/N=C\c1ccccc1Cl (centres undefined) | 19.9% (inactive)
Cc1cc(OCC(=O)NCCCn2ccnc2)c2c(C)c(C)c(=O)oc2c1 | -3.4% (inactive)
COc1ccc(S(=O)(=O)Nc2cc(OC)c(NC(=O)c3ccco3)cc2OC)cc1 | 19.5% (inactive)
O=C(O)CSCC(=O)Nc1ccc(C2CCCCC2)cc1 | 73.5% (active)
COc1ccc(S(=O)(=O)N/N=C\c2ccc3c(c2)OCO3)c(OC)c1 | 51.2% (active)

SMILES | inhibition
COc1ccccc1NC(=O)CSc1n[nH]c(-c2cccnc2)n1 | 8.6% (inactive)
Cn1nc(C(=O)N2CCC(C(N)=O)CC2)c2c1-c1ccccc1SC2 | 12.9% (inactive)
Oc1c(Br)cc(Br)cc1CNc1nccs1 | 57% (active)
Cc1ccc(NC(=O)CCSc2nnc3ccccn23)cc1 | 18.1% (inactive)
CC(C)(C)c1ccc(C(=O)OC/C(O)=C(\C#N)c2nc3ccccc3s2)cc1 | 30.1% (inactive)
Cc1cccnc1NC(=O)CCNC(=O)c1ccccc1Cl | -22.7% (inactive)
COc1ccc(-c2nc3c(c(SCC(=O)N4CCOCC4)n2)Cc2c(CO)cnc(C)c2O3)cc1 | 32% (inactive)
COc1cc(/C=C2\CCOC2=O)cc(OC)c1OC | -11.1% (inactive)
CC(C)(C)c1ccc(C(=O)Nc2ccc(NC(=O)C(=O)O)cc2)o1 | 9.4% (inactive)
COc1ccc(C(=O)N/N=C/c2c(CO)cnc(C)c2O)cc1 | -27.8% (inactive)
Clc1ccc(Nc2nc(N3CCOCC3)nc(N3CCOCC3)n2)cc1Cl | 8.7% (inactive)
O=C(Nc1ccccc1)c1c(F)cccc1F | -8% (inactive)
O=C(CSc1nc2ccccc2[nH]1)NCc1ccccc1 | -35% (inactive)
COC(=O)c1ccc2nc(NC(=O)C(C)(C)C)sc2c1 | -3.1% (inactive)
COc1cc(S(=O)(=O)N2CCCCCC2)ccc1-n1cnnn1 | 7.9% (inactive)
CN(C)S(=O)(=O)c1cccc(NC(=O)c2cnccn2)c1 | 6.9% (inactive)
Cc1ccc2nc(NC(=O)CCCc3nc4ccccc4s3)sc2c1 | -14.6% (inactive)
O=C(O)CC(NC(=O)c1cccc([N+](=O)[O-])c1)c1ccc2c(c1)OCO2 (centres undefined) | 14.8% (inactive)
CCC(=O)N1CCc2cc(S(=O)(=O)CCC(=O)NC(C)CC)ccc21 (centres undefined) | 10.4% (inactive)
CC(NCCS(=O)(=O)c1ccc(Cl)cc1)c1cccc(Cl)c1 (centres undefined) | 54.1% (active)
CCn1c(C)c2c(C)nnc(C)c2c1C | 8.3% (inactive)
CC(C)c1ccc(C(C)NCCS(=O)(=O)c2ccc(Cl)cc2)cc1 (centres undefined) | 14.9% (inactive)
COc1ccc(-c2nc(CN3CCN(c4cc(C)nc(C)c4)CC3)c(C)o2)c2ccccc12 | 30.3% (inactive)
Nc1ccc(S(=O)(=O)O)cn1 | 7.7% (inactive) and 2.4% (inactive)
C=CCn1c(C)cc(C2=NNC(=NC(C)(C)C)SC2)c1C | 63.3% (active)

SMILES | inhibition
Cc1onc(-c2ccccc2)c1C(=O)N1CCOC12CCN(c1cccc(F)n1)CC2 | 14.4% (inactive)
COC(=O)c1c(-c2ccccc2)csc1NC(=O)CSc1ncnc2sc(C)c(C)c12 | 34.6% (inactive)
CCc1ccc(NC(=S)N(Cc2cccnc2)Cc2ccco2)cc1 | 6.5% (inactive)
O=c1c2ccccc2cnn1-c1nc2ccccc2[nH]1 | 87.6% (active)
Cc1ccccc1C(=O)Nc1ccc(N2CCN(C(=O)c3ccco3)CC2)cc1 | 3.9% (inactive)
Cc1c(C#N)sc2nc(-c3ccccc3)nc(N3CCCC3)c12 | -1.5% (inactive)
Cc1cc(C(=O)COC(=O)c2ccc3c(c2)OCO3)c(C)n1Cc1cccs1 | -8.7% (inactive)
CC(=O)Nc1ccc(NC(=O)CN(C)S(=O)(=O)c2ccc3ccccc3c2)cc1 | -3.2% (inactive)
CCCN1C=CC(=C2C(=O)c3ccccc3C2=O)C=C1 | 83.7% (active)
CCCCn1c(=O)c(CCC(=O)OCC(=O)Nc2cccc3ccccc23)nc2ccccc21 | 15.7% (inactive)
Cc1ccc(NS(=O)(=O)c2cccc(C(=O)NNC(=O)c3cccn3C)c2)c(C)c1 | -2.3% (inactive)
Cc1nc(SCc2ccc(F)cc2)c2oc3ccccc3c2n1 | 11.8% (inactive)
Cc1cc(C(=O)Nc2ccccc2C(=O)O)ccc1NC(=O)COc1cccc(C)c1C | 47.7% (inactive)
COc1cccc(-c2nnc3sc(C4CCCCC4)nn23)c1 | 55.3% (active)
COc1ccccc1OCc1nnc(SCC(=O)N2CCCCC2)o1 | -9.8% (inactive)
Cc1cc(-n2c(C)cc(C(=O)CSc3ncnc4ccccc34)c2C)no1 | 52.3% (active)
COc1cccc(C(=O)O/N=C(\C)c2cnccn2)c1 | 4.6% (inactive)
Cc1cc(=O)[nH]c(SCC(=O)Nc2ccnc3ccccc23)n1 | 26.4% (inactive)
O=[N+]([O-])c1cccc(-c2cc(C(F)(F)F)n3nc(-c4ccccc4)cc3n2)c1 | 26.1% (inactive)
COc1ccc(NC(=O)c2cc([N+](=O)[O-])ccc2N2CCCC2)cc1 | 7.4% (inactive)
CN(Cc1ccccc1)c1ncnc2ccc(Br)cc12 | 20.7% (inactive)
O=C(COC(=O)c1ccccc1O)Nc1cccc(S(=O)(=O)NC2=NCCCCC2)c1 | 14.9% (inactive)
Cc1cc(C)n(C(C)CC(=O)N2CCc3ccccc32)n1 (centres undefined) | 14.5% (inactive)
O=C(CC1CC2CCC1C2)OCC(=O)c1c[nH]c2ccccc12 (centres undefined) | 12.6% (inactive)
O=c1c2ccccc2c(C=Nc2ccc(S(=O)(=O)N3CCCCC3)cc2)c(O)n1-c1ccc(Cl)cn1 | -6.9% (inactive)

SMILES | inhibition
Cc1ccc(S(=O)(=O)NCc2ccc(C(=O)N3CCCC3)cc2)cc1 | -3.3% (inactive)
CCC(C(=O)NC1CCCC1)N(C(=O)Cn1nnc(-c2ccc(C)o2)n1)c1cccc(O)c1 (centres undefined) | 8.2% (inactive)
CCCn1c(=O)c(C(=O)Nc2c(C)n(C)n(-c3ccccc3)c2=O)c(O)c2ccccc21 | 0.6% (inactive)
Cc1ccc(C(=O)NC(=S)Nc2ccc(N3CCOCC3)cc2)cc1C | 50.7% (active)
Cc1ccc(C(=O)OCC(=O)c2cc(C)n(CC3CCCO3)c2C)cc1 (centres undefined) | 18.2% (inactive)
O=C(N/N=C/c1cccc2ccccc12)c1cc(C2CC2)[nH]n1 | 10.5% (inactive)
Cc1c(CCC(=O)O)c(=O)oc2c(C)c3occ(-c4ccc(Br)cc4)c3cc12 | 41% (inactive)
CCCC(=O)N1CCN(c2ccc([N+](=O)[O-])cc2Cl)CC1 | -6.8% (inactive)
COc1cccc(CN2C(=O)C(C)N(C(=O)c3ccccc3)c3ccccc32)c1 (centres undefined) | 51% (active)
O=c1[nH]c(SCc2ccccc2F)nc2ccccc12 | 8.9% (inactive)
O=C(CC1C(=O)NCCN1Cc1ccccc1)NCCCOc1cccnc1 (centres undefined) | 9.1% (inactive)
Cc1cc(=O)oc2c(C)c(OC(C)C(=O)Nc3ccc(N4CCC(C)CC4)cc3)ccc12 (centres undefined) | 3.4% (inactive)
COc1ccc(CCN=C(N)Nc2nc(C)cc(C)n2)cc1 | 8.4% (inactive)
COC(=O)Cc1[nH]n(-c2nc3ccccc3s2)c(=O)c1C(C)=Nc1ccc(Cl)cc1 | 6.3% (inactive)
CCCCCCc1cc2cc(C(N)=O)c(=N)oc2cc1O | 1.5% (inactive)
CC(C(=O)NC1CCCCCC1)n1cc([N+](=O)[O-])cn1 (centres undefined) | 3.3% (inactive)
CCc1ccc(NC(=O)CC2C(=O)N(c3ccc(C)cc3)C(=O)N2C2CC2)cc1 (centres undefined) | -17.1% (inactive)
COc1ccc(-c2nnc(SCC(=O)NC3CCCCC3)o2)cc1 | 6% (inactive)
N[C@@H](CO)c1nnc([C@H](CC(=O)O)NC(=O)C2CCNCC2)o1 | -3.6% (inactive)
COc1ccccc1CN1CCNC(=O)C1CC(=O)NCCCN1CCCC1=O (centres undefined) | -4.3% (inactive)
CCC(=O)NC(c1ccc(C)cc1)c1ccc2cccnc2c1O (centres undefined) | 70% (active)
Cc1ccc(S(=O)(=O)Nc2nnc(C(C)(C)C)s2)cc1 | 20.9% (inactive)
Cn1c(=O)oc2cc(S(=O)(=O)NCCC(=O)NC3CCCC3)ccc21 | -0.1% (inactive)
O=C(O)CNC(=S)N(Cc1ccccc1)Cc1ccccc1F | 16.1% (inactive)
